A selection: hits, their analogues and other compounds. The true share with any hit is near 6.8%.
C diff HTS = inhibitors of Clostridium difficile growth; AID 1259249; Clostridium difficile clinical isolate growth, OD600, 24 h; stronger effect = lower value; hit rate 0.25% among 86,000; growth activity, negative = inhibition, % at 16 µg/mL (by protocol);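 active = mean growth activity at or below -80% and every replicate also at or below -80%; inconclusive = mean at or below -80% but some replicate above -80%; inactive = mean growth activity above -80%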;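 note: 0% = DMSO wells and -100% = levofloxacin 16 µg/mL wells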
T cruzi growth-1 = T. cruzi proliferation inhibition. T. cruzi beta-gal in NIH3T3, GalScreen luminescence, 90 h. inhibition, % at 8.34 µM. hit rate 5.9% among 77,000. AID 624255;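 active = mean inhibition above about 93%, with at least 55% of replicates each passing it, limit read from the data, passing the limit was not always enough; inconclusive = only one of those two conditions holds; inactive = neither condition holds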
Pf Dd2 growth = P. falciparum Dd2 growth inhibition; hit rate 2.3% among 94,000; AID 1159554; activity change, % at 10 µM; SYBR Green, 72 h; stronger effect = lower value; in the data active = activity change below about -80%; inconclusive = no clear call, values can overlap the other calls
T cruzi growth-2 = inhibitors of T. cruzi proliferation. shares compounds with T cruzi growth-1. T. cruzi beta-gal in NIH3T3, GalScreen luminescence, 90 h. inhibition, % at 8.35 µM. hit rate 72% among 5,600. AID 651739;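 active = mean replicate inhibition above about 95% and at least 55% of replicates individually reaching it, limit read from the data; inconclusive = only one of the two criteria is met; inactive = neither criterion is met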
T cruzi growth-3 = blocks T. cruzi growth in NIH3T3 host cells; shares compounds with T cruzi growth-1; T. cruzi beta-gal in NIH3T3, GalScreen luminescence, 90 h; inhibition, % at 2.09 µM; hit rate 21% among 5,600; AID 651740;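 active = mean inhibition above about 95%, with at least 55% of replicates also reaching it, limit read from the data; inconclusive = meets just one of the two conditions; inactive = meets neither condition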;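 note: plate controls were neutral control median for no effect and positive control median for full effect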
NIH3T3 tox = cytotoxicity in mouse NIH/3T3 fibroblasts; shares compounds with T cruzi growth-1; NIH/3T3 viability, CellTiter-Glo ATP luminescence, 90 h; cytotoxicity (signal decrease), % at 8.35 µM; hit rate 14% among 5,600;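 active = mean signal decrease across replicates above about 35% based on untreated-well scatter, with enough replicates individually passing, limit read from the data; inconclusive = no rule stated though some were filed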;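 note: 0% = median of neutral control wells and 100% = median of positive control wells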
NIH3T3 tox 2 = kills mouse NIH/3T3 fibroblasts | NIH/3T3 viability, CellTiter-Glo ATP luminescence, 90 h | inhibition, % at 24.9 µM | hit rate 56% among 5,600 | shares compounds with T cruzi growth-1;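 active = mean loss of cell viability signal at or above a set limit, and enough replicates individually reaching it; inconclusive = meets only the mean limit or only the replicate share; inactive = meets neither condition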;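 note: 0% = median of neutral control wells and 100% = median of positive control wells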
* = called active by the depositor; ? = inconclusive; . = not tested or not shown.

SMILES	C diff HTS	T cruzi growth-1	Pf Dd2 growth	T cruzi growth-2	T cruzi growth-3	NIH3T3 tox	NIH3T3 tox 2
O=C(NCC[C@@H]1CC[C@@H](NS(=O)(=O)c2ccccc2F)[C@@H](CO)O1)c1ccc(F)cc1	.	-66	-1	.	.	.	.
C[C@@H]1CCCCO[C@@H](CN(C)Cc2ccc(Cl)c(Cl)c2)[C@@H](C)CN([C@H](C)CO)C(=O)c2cc(NC(=O)Nc3cccc4ccccc34)ccc2O1	-13	120*	-18	103*	77	-13	-17
O=C(Cc1ccccc1)N1CC2(C1)[C@@H](c1ccccc1)[C@H](CO)N2C(=O)Cc1ccccc1	-6	.	-9	.	.	.	.
CCCNC(=O)N1CC2(C1)CN(C(=O)NC(C)C)[C@@H](CO)c1c2c2ccc(OC)cc2n1C	.	.	32	.	.	.	.
COc1ccc(NC(=O)N(C)C[C@H]2Oc3cc(-c4ccc(C)cc4)ccc3S(=O)(=O)N([C@H](C)CO)C[C@H]2C)cc1	5	102*	-75	104*	71	1	-1
Cc1cccc(S(=O)(=O)N2C[C@@H]3N[C@H](C2)C3c2ccc(-c3cccnc3)cc2)c1 (stereo partly drawn)	-15	.	-68	.	.	.	.
O=C(Nc1ccc(F)cc1)N1C[C@H]2[C@@H](c3ccccc31)[C@H](CO)N2C(=O)c1ccccc1F	11	85	-79	.	.	.	.
C[C@@H]1CCCCO[C@H](CN(C)Cc2ccc3c(c2)OCO3)[C@@H](C)CN([C@@H](C)CO)C(=O)c2cc(NC(=O)Nc3ccc(F)cc3)ccc2O1	11	105*	-70	102*	104*	13	105*
O=C(C[C@@H]1CC[C@H](NC(=O)Nc2ccc(F)cc2)[C@@H](CO)O1)NCc1ccccn1	-4	1	0	.	.	.	.
CO[C@H]1CN(C)C(=O)c2ccc(NS(=O)(=O)c3cn(C)cn3)cc2OC[C@@H](C)N(CCC(F)(F)F)C[C@H]1C	.	57	11	.	.	.	.
O=C(C[C@H]1CC[C@H]2[C@@H](COC[C@H](O)CN2Cc2cccc(C(F)(F)F)c2)O1)NCc1ccc(Cl)cc1	34	128*	-14	107*	54	25	?
COCC(=O)NC[C@H]1N[C@H](CO)[C@@H]1c1ccc(C2=CCCCC2)cc1	-4	98*	7	70	-9	-10	12
O=C(Nc1cccc(F)c1)N1CCCCN2[C@H](CO)[C@@H](c3ccc(C#Cc4cccnc4)cc3)[C@@H]2C1	9	105*	-28	109*	?	15	81*
COc1ccc(S(=O)(=O)N(C)C[C@H]2OCc3ccccc3-c3ccccc3C(=O)N([C@H](C)CO)C[C@@H]2C)cc1	.	62	-32	.	.	.	.
COc1ccc(-c2ccc3c(c2)[C@H]2[C@H](CCN2C(=O)c2cnccn2)[C@H](CO)N3)cc1	-2	108*	-43	105*	112*	-4	-19
COCC#Cc1ccc2c(c1)O[C@@H](CN(C)C(=O)c1ccccc1F)[C@@H](C)CN([C@@H](C)CO)S2(=O)=O	0	71	-41	.	.	.	.
COc1cccc(S(=O)(=O)N(C)C[C@H]2OCc3cn(nn3)CCCC(=O)N([C@H](C)CO)C[C@H]2C)c1	0	38	-10	.	.	.	.
C[C@@H]1CN([C@@H](C)CO)S(=O)(=O)c2ccc(C#CCN(C)C)cc2O[C@@H]1CN(C)Cc1cccnc1	3	?	5	99*	62	28	48*
CN1C(=O)c2cc(NC(=O)c3cccc(F)c3)ccc2OC[C@H]2O[C@@H](CC(=O)N3CCc4ccccc4C3)CC[C@H]21	-7	104*	-2	97*	26	24	38*
COc1cccc(-c2ccc([C@@H]3[C@H](CO)N4CCCCN(S(=O)(=O)c5cccs5)C[C@@H]34)cc2)c1	46	89	-35	.	.	.	.
C[C@H](NC(=O)C[C@@H]1C[C@@H]2c3cc(NS(C)(=O)=O)ccc3O[C@@H]2[C@H](CO)O1)c1ccccc1	-3	.	9	.	.	.	.
CN(C)CCCNC(=O)C[C@@H]1CC[C@H]2[C@H](COc3ccc(NC(=O)C4CCC4)cc3C(=O)N2C)O1	2	4	5	.	.	.	.
COc1ccc(S(=O)(=O)Nc2ccc3c(c2)C(=O)N([C@@H](C)CO)C[C@@H](C)[C@@H](CN(C)S(=O)(=O)c2ccc(C)cc2)OCCCC[C@@H](C)O3)cc1	.	.	-53	.	.	.	.
C[C@@H]1CN([C@@H](C)CO)C(=O)c2cc(C#CC3CCCCC3)cnc2O[C@@H]1CN(C)S(=O)(=O)c1ccccc1	-10	111*	-28	108*	56	25	94*
C[C@H]1CN([C@@H](C)CO)C(=O)c2cc(C#CCN(C)C)cnc2O[C@@H]1CN(C)Cc1ccc(-c2ccccc2)cc1	-4	108*	.	107*	76	19	103*
SMILES	C diff HTS	T cruzi growth-1	Pf Dd2 growth	T cruzi growth-2	T cruzi growth-3	NIH3T3 tox	NIH3T3 tox 2
Cc1cccc(S(=O)(=O)N2C[C@H](O)COC[C@@H]3O[C@@H](CC(=O)Nc4ccc(-c5ccccc5)cc4)CC[C@H]32)c1	15	111*	-59	97*	?	60*	78*
O=C(C1CCCC1)N1CCCCN2[C@H](C1)[C@@H](c1ccc(C#CC3(O)CCCC3)cc1)[C@@H]2CO	-17	70	-41	.	.	.	.
O=C(C[C@H]1CC[C@H]2[C@@H](COC[C@@H](O)CN2Cc2cccc(C(F)(F)F)c2)O1)NCc1ccccc1	10	-35	-4	.	.	.	.
COc1ccc(NC(=O)Nc2ccc3c(c2)CC(=O)N([C@H](C)CO)C[C@@H](C)[C@H](CN(C)CC2CC2)O3)cc1	-1	20	15	.	.	.	.
COc1ccc2c3c([nH]c2c1)[C@H](CO)N(C(=O)CN(C)C)CC31CN(Cc2ccccc2Cl)C1	29	.	-67	.	.	.	.
O=C(C[C@H]1CC[C@H]2[C@@H](COC[C@H](O)CN2C(=O)Nc2cc(Cl)cc(Cl)c2)O1)N1CCCCC1	.	99*	-13	109*	39	11	20
COc1cccc(-c2ccc3c(c2)[C@@H]2[C@@H](CCN2C(=O)Cc2ccncc2)[C@@H](CO)N3)c1	-5	?	-71	101*	44	-18	11
CCS(=O)(=O)N1[C@H](C#N)[C@@H](c2ccc(C#Cc3ccccc3F)cc2)[C@H]1CO	1	34	3	.	.	.	.
C[C@H]1CN([C@@H](C)CO)C(=O)c2cccc(N(C)C)c2O[C@@H]1CN(C)Cc1ccc(C(F)(F)F)cc1	-3	103*	-50	45	36	10	66*
C[C@H](CO)N1C[C@H](C)[C@H](CN(C)C(=O)Nc2ccccc2F)Oc2ncc(/C=C/c3ccccc3)cc2C1=O	-8	102	-33	.	.	.	.

Screening data deposited in PubChem by Broad Institute.
